Reference: the supplement of paper PMC13380429
Unmarked numbers belong to inactive results.

Tested on: Vero E6 infected with SARS-CoV-2
Assay: inhibition of SARS-CoV-2 cytopathic effect; higher = more antiviral protection, active = above 15
Settings: 48 h

Row | Compound | inhibition of SARS-CoV-2 cytopathic effect (1 nM) [%] | inhibition of SARS-CoV-2 cytopathic effect (8.33 nM) | inhibition of SARS-CoV-2 cytopathic effect (100 nM) | inhibition of SARS-CoV-2 cytopathic effect (833.33 nM) | inhibition of SARS-CoV-2 cytopathic effect (10000 nM)
1 | O=C(O)C1=CCCNC1 [guvacine] | 2 | 5.07% | 3.21% | 6.87% | 6.39%
2 | C[C@@]12CC[C@@H]3[C@@](CC[C@H]4[C@@]3(C)CCC[C@@]4(C)C(=O)O)(CC1=O)C2 [isosteviol] | -1.01 | 3.07% | -0.69% | 0.69% | 1.55%
3 | Cc1cccc(C)c1NC(=O)CN1CCCCCC1 [pincainide] | -3.17 | -5.99% | -2.63% | -1.95% | 0.04%
4 | O=C(NCCCN1CCC2(CC1)OCc1ccccc12)[C@H]1CCCN1Cc1ccccc1 | -4.44 | -4.12% | -5.12% | -1.81% | 0.56%
5 | Clc1ccc(C2=CCC[C@H]3CC[C@@H]2N3)cn1 | -2.02 | 2.33% | -0.54% | 0.15% | -1.94%
6 | CC(C)C[C@H](NC(=O)[C@H](Cc1ccccc1)NC(=O)c1cnccn1)B(O)O [bortezomib] | 1.7 | 11% | 32.8% (active) | 27.1% (active) | 12.7%
7 | Brc1ccc(NC2C3CC4CC(C3)CC2C4)cc1 (stereo not given) [bromantan] | -1.24 | -0.71% | -0.8% | 0.76% | 1.67%
8 | CCOC(=O)Nc1ccc2c(c1)N(C(=O)CN(CC)CC)c1ccccc1CC2 | -0.45 | 0.56% | 1.77% | 0.29% | 0.79%
9 | CNC(=O)CN(CCN(CCN(CC(=O)[O-])CC(=O)NC)CC(=O)[O-])CC(=O)[O-].[Gd+3] [gadodiamide] | -0.88 | -0.45% | -3.37% | -0.21% | 1.36%
10 | Cc1cc(OI)c(C(C)C)cc1-c1cc(C(C)C)c(OI)cc1C [thymol-iodide] | -1.11 | -0.04% | -0.16% | 1.69% | -2.32%
11 | CC(NCCC(c1ccccc1)c1ccccc1)c1ccccc1 (stereo not given) [fendiline] | 0.75 | 2.18% | -0.68% | -4.72% | 11.9%
12 | CC(=O)[C@]1(N)Cc2c(O)c3c(c(O)c2[C@@H](O[C@H]2C[C@H](O)[C@H](O)CO2)C1)C(=O)c1ccccc1C3=O [amrubicin] | 2.67 | -2.31% | -3.18% | -3.9% | -0.58%
13 | CCCC1(CCC)CCC2(CCN(CCCN(CC)CC)C2)CC1 [atiprimod] | -0.73 | 0.69% | 0.76% | -4.7% | -26.6%
14 | CCc1ccc(C2=CC(C)(C)Sc3ccc(C#Cc4ccc(C(=O)O)cc4)cc32)cc1 | 0.1 | 2.14% | 1.4% | 1.53% | 3.68%
15 | Cn1cc(C(=O)C(=O)N[C@H]2CN3CCC2CC3)c2ccccc21 | 0.78 | 1.33% | 0.72% | -1.49% | 1.51%
16 | C1=N/C2=N/c3ccc(OCCN4CCCC4)c(c3)COC/C=C/COCc3cccc(c3)C(=C1)N2 [pacritinib] | -0.44 | 0.71% | 0.95% | 0.27% | -15%
17 | COc1ccc(C(C)(C)C)cc1CN[C@H]1C2CCN(CC2)[C@H]1C(c1ccccc1)c1ccccc1 [maropitant] | 2.55 | 0.73% | -1.99% | -1.66% | 12.5%
18 | CN(C)C(=O)c1ccc(S(=O)(=O)c2ccc(NC(=O)[C@@](C)(O)C(F)(F)F)c(Cl)c2)cc1 | -0.45 | 0.49% | 0.27% | 0.59% | -3.54%
19 | O=C(O)c1ccc(CN2CCC(CN[C@@H]3C[C@H]3c3ccccc3)CC2)cc1 | 0.72 | 1.52% | 1.24% | 3.6% | 2.94%
20 | Cc1ccnc2c1CCCC2C(N)=S (stereo not given) [isotiquimide] | 2.13 | 1.38% | 1.08% | 1.85% | 2.59%
21 | CCC(=O)Nc1cccc(Oc2nc(Nc3ccc(N4CCN(C)CC4)cc3OC)ncc2Cl)c1 | -2.36 | -1.81% | -3.83% | -2.5% | 1.78%

Row | Compound | inhibition of SARS-CoV-2 cytopathic effect (1 nM) [%] | inhibition of SARS-CoV-2 cytopathic effect (8.33 nM) | inhibition of SARS-CoV-2 cytopathic effect (100 nM) | inhibition of SARS-CoV-2 cytopathic effect (833.33 nM) | inhibition of SARS-CoV-2 cytopathic effect (10000 nM)
22 | Nc1nc2cc(-c3ccc4ncc(C(=O)N5CCOCC5)n4c3)ccc2o1 | 0.78 | 5.87% | 4.68% | 3.05% | -2.33%
23 | O=C1O[C@H]([C@@H](O)CO)C(O)=C1O | -3.29 | -0.03% | -1.22% | -0.21% | -1.51%
24 | C[C@H]1C[C@H]2[C@@H]3CCC4=CC(=O)C=C[C@]4(C)[C@@]3(Cl)[C@@H](O)C[C@]2(C)[C@@]1(O)C(=O)CO [beclomethasone] | -6.12 | -1.77% | 0.28% | -4.99% | -2.5%
25 | CCCn1c(=O)[nH]c(=O)c2nc[nH]c21 [enprofylline] | 0.79 | 0.93% | 1.89% | 1.3% | 4.03%
26 | Nc1ncnc2[nH]nc(Nc3ccc(F)cc3)c12 | -2.32 | -2.2% | -2.66% | -0.59% | -5.26%
27 | O=C(O)Cn1nnc(-c2cc(N3CCC(Oc4cc(F)ccc4Br)CC3)no2)n1 | -0.51 | -0.71% | 1.39% | -0.54% | 1.73%
28 | O=C(c1ccc(C(=O)N2CCC(N3CCCC3)CC2)c(Nc2ccccc2)c1)N1CCC(N2CCCC2)CC1 | 0.43 | -1.56% | 0.31% | -4.9% | -1.44%
29 | O=C(O)C(Cl)Cl [dichloroacetate] | 4.14 | 1.34% | 2.35% | 0.22% | 2.63%
30 | COc1ccc(NC(=O)c2ccc(-c3ccc(-c4noc(C)n4)cc3C)cc2)cc1N1CCN(C)CC1 | 4.92 | 6.46% | 0.49% | -1.73% | 36.7% (active)
31 | CCn1c(-c2nonc2N)nc2c(C#CC(C)(C)O)ncc(OC[C@H]3CCCNC3)c21 | 2.55 | 4.66% | 3.53% | 5.33% | 4.74%
32 | COc1ccccc1OCC(O)CNC(C)C (stereo not given) [moprolol] | -0.33 | -2.22% | -0.82% | -3.01% | -2.72%
33 | N#Cc1cnc2cnc(NCc3cccnc3)cc2c1Nc1ccc(F)c(Cl)c1 | 0.87 | 1.05% | 2.35% | -1.3% | -8.45%
34 | C[C@@H]1CC(=O)c2c(ccc3c2C(=O)c2cccc(O)c2C3=O)C1 [ochromycinone] | -3.4 | -1.61% | -3.55% | -1.87% | -3.84%
35 | CC(C)(Oc1ccc(Cl)cc1)C(=O)O [clofibric-acid] | 0.55 | 2.02% | 0.3% | 2.45% | 2.22%
36 | O=[N+]([O-])c1cc([N+](=O)[O-])c(/C=C/c2ccc(Cl)c(Cl)c2)cc1/C=C/c1ccc(Cl)c(Cl)c1 | 2 | 1.02% | -3.12% | -5.26% | -2.22%
37 | Cc1cc(C)cc(C(=O)N(C)[C@H](Cc2ccc(-c3ccccc3)cc2)C(=O)N[C@@H](Cc2c[nH]c3ccccc23)C(=O)O)c1 | 0.46 | 3.13% | 5.42% | 0.47% | 1.98%
38 | O=[N+]([O-])c1ccc(O)c([N+](=O)[O-])c1 [2,4-dinitrophenol] | 2.74 | 2.11% | 5.04% | 2.61% | 2.69%
39 | O=C(O)c1ccccc1Nc1cc(Cl)ccc1C(=O)O [lobenzarit] | 0.49 | -0.08% | 0.37% | 2.27% | -3.63%
40 | C=CC(=O)N1CCC(Oc2cc3c(Nc4ccc(Cl)c(Cl)c4F)ncnc3cc2OC)CC1 [poziotinib] | -7.08 | -14.9% | -15.1% | -17.3% | -15.7%
41 | N#Cc1ccc(N2N=C3c4ccc(C(=O)O)cc4CC[C@@H]3[C@@H]2C2CCCC2)cc1Cl | 7.07 | 18% (active) | 18.3% (active) | 4.59% | 10.2%
